Key:
Assay in all cases: PBM; 200 nM protein, PBS
Details in all cases: dsDNA, one strand shown
VENTX = biological target: T1, VENTX (Homo sapiens, UniProt O95231 78-163, R121Q)
T1 sequence: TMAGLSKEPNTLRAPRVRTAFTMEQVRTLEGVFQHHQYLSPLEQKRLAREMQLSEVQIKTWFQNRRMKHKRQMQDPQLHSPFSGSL

HOXA4 [1] = biological target: HOXA4 (Homo sapiens, UniProt Q00056 201-287, W262R)
HOXA7 [2] = biological target: HOXA7 (Homo sapiens, UniProt P31268 116-202)
ALX4 [3] = biological target: ALX4 (Homo sapiens, UniProt Q9H161 200-286)
Sequence of ALX4 (Homo sapiens, UniProt Q9H161 200-286) (Q9H161 200-286): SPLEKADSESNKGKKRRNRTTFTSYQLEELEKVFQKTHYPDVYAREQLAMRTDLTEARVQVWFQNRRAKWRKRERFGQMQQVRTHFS

PRRX1 [4] = biological target: PRRX1 (Homo sapiens, UniProt P54821 80-166, F113S)
Sequence of PRRX1 (Homo sapiens, UniProt P54821 80-166, F113S) (P54821 80-166 F113S): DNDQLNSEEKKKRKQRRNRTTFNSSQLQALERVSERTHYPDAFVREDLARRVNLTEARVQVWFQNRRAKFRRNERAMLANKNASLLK

HOXB6 [5] = biological target: HOXB6 (Homo sapiens, UniProt P17509 132-218, K202E)
Sequence of HOXB6 (Homo sapiens, UniProt P17509 132-218, K202E) (P17509 132-218 K202E): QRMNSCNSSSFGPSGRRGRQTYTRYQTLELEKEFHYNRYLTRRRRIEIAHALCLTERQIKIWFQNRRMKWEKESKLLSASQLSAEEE

ALX4 [6] = biological target: ALX4 (Homo sapiens, UniProt Q9H161 200-286, Q225E)
Sequence of ALX4 (Homo sapiens, UniProt Q9H161 200-286, Q225E) (Q9H161 200-286 Q225E): as the sequence (Q9H161 200-286) above, with Q26E counted along it

HOXA2 = HOXA2 (Homo sapiens, UniProt O43364 129-215, R185T)
Sequence of HOXA2 (O43364 129-215 R185T): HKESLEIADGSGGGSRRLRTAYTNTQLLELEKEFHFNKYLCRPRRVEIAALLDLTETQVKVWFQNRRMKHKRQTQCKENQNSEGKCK

ALX1 [7] = biological target: ALX1 (Homo sapiens, UniProt Q15699 118-204, L144V)
Sequence of ALX1 (Homo sapiens, UniProt Q15699 118-204, L144V) (Q15699 118-204 L144V): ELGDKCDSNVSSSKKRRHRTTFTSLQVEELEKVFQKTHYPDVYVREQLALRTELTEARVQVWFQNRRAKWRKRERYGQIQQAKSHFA

ALX1 [8] = biological target: ALX1 (Homo sapiens, UniProt Q15699 118-204, L144R)
Sequence of ALX1 (Homo sapiens, UniProt Q15699 118-204, L144R) (Q15699 118-204 L144R): as the sequence (Q15699 118-204 L144V) above, with V27R counted along it

HOXA4 [9] = biological target: HOXA4 (Homo sapiens, UniProt Q00056 201-287)
Sequence of HOXA4 (Homo sapiens, UniProt Q00056 201-287) (Q00056 201-287): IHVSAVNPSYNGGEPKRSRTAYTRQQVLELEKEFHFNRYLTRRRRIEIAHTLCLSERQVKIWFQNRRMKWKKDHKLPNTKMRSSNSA

MSX2 = MSX2 (Homo sapiens, UniProt P35548 130-214)
Sequence of MSX2 (P35548 130-214): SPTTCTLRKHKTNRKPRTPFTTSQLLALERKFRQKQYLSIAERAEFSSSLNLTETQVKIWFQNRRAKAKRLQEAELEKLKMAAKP

VAX1 [10] = biological target: VAX1 (Homo sapiens, UniProt Q5SQQ9 86-172, T142I)
Sequence of VAX1 (Homo sapiens, UniProt Q5SQQ9 86-172, T142I) (Q5SQQ9 86-172 T142I): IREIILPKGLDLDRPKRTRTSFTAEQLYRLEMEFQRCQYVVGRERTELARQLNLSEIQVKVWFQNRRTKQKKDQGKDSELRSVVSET

HOXA7 [11] = biological target: HOXA7 (Homo sapiens, UniProt P31268 116-202, W177C)
Sequence of HOXA7 (Homo sapiens, UniProt P31268 116-202, W177C) (P31268 116-202 W177C): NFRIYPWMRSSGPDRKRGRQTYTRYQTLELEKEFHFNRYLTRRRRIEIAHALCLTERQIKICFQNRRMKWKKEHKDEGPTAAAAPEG

ALX1 [12] = biological target: ALX1 (Homo sapiens, UniProt Q15699 118-204)
Sequence of ALX1 (Homo sapiens, UniProt Q15699 118-204) (Q15699 118-204): as the sequence (Q15699 118-204 L144V) above, with V27L counted along it

HOXA4 [13] = biological target: HOXA4 (Homo sapiens, UniProt Q00056 201-287, W262F)
Sequence of HOXA4 (Homo sapiens, UniProt Q00056 201-287, W262F) (Q00056 201-287 W262F): as the sequence (Q00056 201-287) above, with W62F counted along it

PRRX1 [14] = biological target: PRRX1 (Homo sapiens, UniProt P54821 80-166)
Sequence of PRRX1 (Homo sapiens, UniProt P54821 80-166) (P54821 80-166): as the sequence (P54821 80-166 F113S) above, with S34F counted along it

VAX1 [15] = biological target: VAX1 (Homo sapiens, UniProt Q5SQQ9 86-172, K157R)
Sequence of VAX1 (Homo sapiens, UniProt Q5SQQ9 86-172, K157R) (Q5SQQ9 86-172 K157R): as the sequence (Q5SQQ9 86-172 T142I) above, with I57T, K72R counted along it

HOXB6 [16] = biological target: HOXB6 (Homo sapiens, UniProt P17509 132-218)
Sequence of HOXB6 (Homo sapiens, UniProt P17509 132-218) (P17509 132-218): as the sequence (P17509 132-218 K202E) above, with E71K counted along it

NKX2-5 = NKX2-5 (Homo sapiens, UniProt P52952 125-210)
Sequence of NKX2-5 (P52952 125-210): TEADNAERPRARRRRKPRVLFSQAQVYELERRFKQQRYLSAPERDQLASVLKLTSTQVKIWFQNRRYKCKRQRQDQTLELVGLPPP

Sequence of HOXA4 (Homo sapiens, UniProt Q00056 201-287, W262R) (Q00056 201-287 W262R): as the sequence (Q00056 201-287) above, with W62R counted along it
Sequence of HOXA7 (Homo sapiens, UniProt P31268 116-202) (P31268 116-202): as the sequence (P31268 116-202 W177C) above, with C62W counted along it

Sequence	binding signal (VENTX)	binding signal (HOXA4 [1])	binding signal (HOXA7 [2])	binding signal (ALX4 [3])	binding signal (PRRX1 [4])	binding signal (HOXB6 [5])	binding signal (ALX4 [6])	binding signal (HOXA2)	binding signal (ALX1 [7])	binding signal (ALX1 [8])	binding signal (HOXA4 [9])	binding signal (MSX2)	binding signal (VAX1 [10])	binding signal (HOXA7 [11])	binding signal (ALX1 [12])	binding signal (HOXA4 [13])	binding signal (PRRX1 [14])	binding signal (VAX1 [15])	binding signal (HOXB6 [16])	binding signal (NKX2-5)
GTTAATTA	12.5 upbm affinity estimate (log intensity, higher = more binding, comparable within an allelic series)	11 upbm affinity estimate (log intensity, higher = more binding, comparable within an allelic series)	12.2 upbm affinity estimate (log intensity, higher = more binding, comparable within an allelic series)	14.5 upbm affinity estimate (log intensity, higher = more binding, comparable within an allelic series)	12 upbm affinity estimate (log intensity, higher = more binding, comparable within an allelic series)	10.2 upbm affinity estimate (log intensity, higher = more binding, comparable within an allelic series)	14.5 upbm affinity estimate (log intensity, higher = more binding, comparable within an allelic series)	13.9 upbm affinity estimate (log intensity, higher = more binding, comparable within an allelic series)	12.3 upbm affinity estimate (log intensity, higher = more binding, comparable within an allelic series)	12 upbm affinity estimate (log intensity, higher = more binding, comparable within an allelic series)	14.3 upbm affinity estimate (log intensity, higher = more binding, comparable within an allelic series)	14 upbm affinity estimate (log intensity, higher = more binding, comparable within an allelic series)	13.9 upbm affinity estimate (log intensity, higher = more binding, comparable within an allelic series)	8.93 upbm affinity estimate (log intensity, higher = more binding, comparable within an allelic series)	13 upbm affinity estimate (log intensity, higher = more binding, comparable within an allelic series)	13 upbm affinity estimate (log intensity, higher = more binding, comparable within an allelic series)	13.6 upbm affinity estimate (log intensity, higher = more binding, comparable within an allelic series)	13.9 upbm affinity estimate (log intensity, higher = more binding, comparable within an allelic series)	12.5 upbm affinity estimate (log intensity, higher = more binding, comparable within an allelic series)	
CTAATTAA	12.7 upbm affinity estimate (log intensity, higher = more binding, comparable within an allelic series)	11 upbm affinity estimate (log intensity, higher = more binding, comparable within an allelic series)	11.9 upbm affinity estimate (log intensity, higher = more binding, comparable within an allelic series)	14.4 upbm affinity estimate (log intensity, higher = more binding, comparable within an allelic series)	12.1 upbm affinity estimate (log intensity, higher = more binding, comparable within an allelic series)	10.1 upbm affinity estimate (log intensity, higher = more binding, comparable within an allelic series)	14.4 upbm affinity estimate (log intensity, higher = more binding, comparable within an allelic series)	13.8 upbm affinity estimate (log intensity, higher = more binding, comparable within an allelic series)	12.3 upbm affinity estimate (log intensity, higher = more binding, comparable within an allelic series)	11.9 upbm affinity estimate (log intensity, higher = more binding, comparable within an allelic series)	14.2 upbm affinity estimate (log intensity, higher = more binding, comparable within an allelic series)	14.1 upbm affinity estimate (log intensity, higher = more binding, comparable within an allelic series)	13.8 upbm affinity estimate (log intensity, higher = more binding, comparable within an allelic series)	8.82 upbm affinity estimate (log intensity, higher = more binding, comparable within an allelic series)	12.9 upbm affinity estimate (log intensity, higher = more binding, comparable within an allelic series)	12.7 upbm affinity estimate (log intensity, higher = more binding, comparable within an allelic series)	13.7 upbm affinity estimate (log intensity, higher = more binding, comparable within an allelic series)	13.8 upbm affinity estimate (log intensity, higher = more binding, comparable within an allelic series)	12.2 upbm affinity estimate (log intensity, higher = more binding, comparable within an allelic series)	
CTGATCAG																				8.87 upbm affinity estimate (log intensity, higher = more binding, comparable within an allelic series)
GTAATTAC	12.4 upbm affinity estimate (log intensity, higher = more binding, comparable within an allelic series)	10.8 upbm affinity estimate (log intensity, higher = more binding, comparable within an allelic series)	12.5 upbm affinity estimate (log intensity, higher = more binding, comparable within an allelic series)	14.3 upbm affinity estimate (log intensity, higher = more binding, comparable within an allelic series)	11.5 upbm affinity estimate (log intensity, higher = more binding, comparable within an allelic series)	10.4 upbm affinity estimate (log intensity, higher = more binding, comparable within an allelic series)	13.5 upbm affinity estimate (log intensity, higher = more binding, comparable within an allelic series)	14.1 upbm affinity estimate (log intensity, higher = more binding, comparable within an allelic series)	12.1 upbm affinity estimate (log intensity, higher = more binding, comparable within an allelic series)	11.7 upbm affinity estimate (log intensity, higher = more binding, comparable within an allelic series)	14.3 upbm affinity estimate (log intensity, higher = more binding, comparable within an allelic series)	14.2 upbm affinity estimate (log intensity, higher = more binding, comparable within an allelic series)	13.9 upbm affinity estimate (log intensity, higher = more binding, comparable within an allelic series)	9.01 upbm affinity estimate (log intensity, higher = more binding, comparable within an allelic series)	12.5 upbm affinity estimate (log intensity, higher = more binding, comparable within an allelic series)	12.5 upbm affinity estimate (log intensity, higher = more binding, comparable within an allelic series)	13.5 upbm affinity estimate (log intensity, higher = more binding, comparable within an allelic series)	13.9 upbm affinity estimate (log intensity, higher = more binding, comparable within an allelic series)	12.8 upbm affinity estimate (log intensity, higher = more binding, comparable within an allelic series)	
CGTAATTA	12.2 upbm affinity estimate (log intensity, higher = more binding, comparable within an allelic series)	10.7 upbm affinity estimate (log intensity, higher = more binding, comparable within an allelic series)	12 upbm affinity estimate (log intensity, higher = more binding, comparable within an allelic series)	14.2 upbm affinity estimate (log intensity, higher = more binding, comparable within an allelic series)	11.5 upbm affinity estimate (log intensity, higher = more binding, comparable within an allelic series)	10.2 upbm affinity estimate (log intensity, higher = more binding, comparable within an allelic series)	13.5 upbm affinity estimate (log intensity, higher = more binding, comparable within an allelic series)	13.9 upbm affinity estimate (log intensity, higher = more binding, comparable within an allelic series)	12 upbm affinity estimate (log intensity, higher = more binding, comparable within an allelic series)	11.7 upbm affinity estimate (log intensity, higher = more binding, comparable within an allelic series)	14.2 upbm affinity estimate (log intensity, higher = more binding, comparable within an allelic series)	14 upbm affinity estimate (log intensity, higher = more binding, comparable within an allelic series)	13.6 upbm affinity estimate (log intensity, higher = more binding, comparable within an allelic series)	8.91 upbm affinity estimate (log intensity, higher = more binding, comparable within an allelic series)	12.7 upbm affinity estimate (log intensity, higher = more binding, comparable within an allelic series)	12.3 upbm affinity estimate (log intensity, higher = more binding, comparable within an allelic series)	13.5 upbm affinity estimate (log intensity, higher = more binding, comparable within an allelic series)	13.7 upbm affinity estimate (log intensity, higher = more binding, comparable within an allelic series)	12.4 upbm affinity estimate (log intensity, higher = more binding, comparable within an allelic series)	
CTCTTATC																				11.4 upbm affinity estimate (log intensity, higher = more binding, comparable within an allelic series)
GCTAATTA	13 upbm affinity estimate (log intensity, higher = more binding, comparable within an allelic series)	10.8 upbm affinity estimate (log intensity, higher = more binding, comparable within an allelic series)	12.1 upbm affinity estimate (log intensity, higher = more binding, comparable within an allelic series)	14.6 upbm affinity estimate (log intensity, higher = more binding, comparable within an allelic series)	12 upbm affinity estimate (log intensity, higher = more binding, comparable within an allelic series)	10.1 upbm affinity estimate (log intensity, higher = more binding, comparable within an allelic series)	14.4 upbm affinity estimate (log intensity, higher = more binding, comparable within an allelic series)	14.2 upbm affinity estimate (log intensity, higher = more binding, comparable within an allelic series)	12.4 upbm affinity estimate (log intensity, higher = more binding, comparable within an allelic series)	12 upbm affinity estimate (log intensity, higher = more binding, comparable within an allelic series)	14.3 upbm affinity estimate (log intensity, higher = more binding, comparable within an allelic series)	14.3 upbm affinity estimate (log intensity, higher = more binding, comparable within an allelic series)	14.1 upbm affinity estimate (log intensity, higher = more binding, comparable within an allelic series)	8.89 upbm affinity estimate (log intensity, higher = more binding, comparable within an allelic series)	13.1 upbm affinity estimate (log intensity, higher = more binding, comparable within an allelic series)	13 upbm affinity estimate (log intensity, higher = more binding, comparable within an allelic series)	13.7 upbm affinity estimate (log intensity, higher = more binding, comparable within an allelic series)	14.2 upbm affinity estimate (log intensity, higher = more binding, comparable within an allelic series)	12.5 upbm affinity estimate (log intensity, higher = more binding, comparable within an allelic series)	
GCCGACCC																				8.81 upbm affinity estimate (log intensity, higher = more binding, comparable within an allelic series)
GCCCTCTA																				10.5 upbm affinity estimate (log intensity, higher = more binding, comparable within an allelic series)
AATTAATA	11.9 upbm affinity estimate (log intensity, higher = more binding, comparable within an allelic series)	10.8 upbm affinity estimate (log intensity, higher = more binding, comparable within an allelic series)	11.7 upbm affinity estimate (log intensity, higher = more binding, comparable within an allelic series)	14 upbm affinity estimate (log intensity, higher = more binding, comparable within an allelic series)	11.4 upbm affinity estimate (log intensity, higher = more binding, comparable within an allelic series)	10.2 upbm affinity estimate (log intensity, higher = more binding, comparable within an allelic series)	13.4 upbm affinity estimate (log intensity, higher = more binding, comparable within an allelic series)	12.6 upbm affinity estimate (log intensity, higher = more binding, comparable within an allelic series)	11.8 upbm affinity estimate (log intensity, higher = more binding, comparable within an allelic series)	11.6 upbm affinity estimate (log intensity, higher = more binding, comparable within an allelic series)	13.8 upbm affinity estimate (log intensity, higher = more binding, comparable within an allelic series)	13.5 upbm affinity estimate (log intensity, higher = more binding, comparable within an allelic series)	12.8 upbm affinity estimate (log intensity, higher = more binding, comparable within an allelic series)	8.99 upbm affinity estimate (log intensity, higher = more binding, comparable within an allelic series)	12.3 upbm affinity estimate (log intensity, higher = more binding, comparable within an allelic series)	11.8 upbm affinity estimate (log intensity, higher = more binding, comparable within an allelic series)	13.4 upbm affinity estimate (log intensity, higher = more binding, comparable within an allelic series)	12.5 upbm affinity estimate (log intensity, higher = more binding, comparable within an allelic series)	12.1 upbm affinity estimate (log intensity, higher = more binding, comparable within an allelic series)	
GGTAATTA	12.6 upbm affinity estimate (log intensity, higher = more binding, comparable within an allelic series)	10.9 upbm affinity estimate (log intensity, higher = more binding, comparable within an allelic series)	12.6 upbm affinity estimate (log intensity, higher = more binding, comparable within an allelic series)	14.4 upbm affinity estimate (log intensity, higher = more binding, comparable within an allelic series)	11.6 upbm affinity estimate (log intensity, higher = more binding, comparable within an allelic series)	10.4 upbm affinity estimate (log intensity, higher = more binding, comparable within an allelic series)	13.9 upbm affinity estimate (log intensity, higher = more binding, comparable within an allelic series)	14.1 upbm affinity estimate (log intensity, higher = more binding, comparable within an allelic series)	12.1 upbm affinity estimate (log intensity, higher = more binding, comparable within an allelic series)	11.8 upbm affinity estimate (log intensity, higher = more binding, comparable within an allelic series)	14.3 upbm affinity estimate (log intensity, higher = more binding, comparable within an allelic series)	14.2 upbm affinity estimate (log intensity, higher = more binding, comparable within an allelic series)	14.1 upbm affinity estimate (log intensity, higher = more binding, comparable within an allelic series)	9.03 upbm affinity estimate (log intensity, higher = more binding, comparable within an allelic series)	12.8 upbm affinity estimate (log intensity, higher = more binding, comparable within an allelic series)	12.8 upbm affinity estimate (log intensity, higher = more binding, comparable within an allelic series)	13.5 upbm affinity estimate (log intensity, higher = more binding, comparable within an allelic series)	14.2 upbm affinity estimate (log intensity, higher = more binding, comparable within an allelic series)	12.9 upbm affinity estimate (log intensity, higher = more binding, comparable within an allelic series)	
AACGTGGG																				8.69 upbm affinity estimate (log intensity, higher = more binding, comparable within an allelic series)
ACCGCGGG																				8.44 upbm affinity estimate (log intensity, higher = more binding, comparable within an allelic series)
